From PubChem BioAssay
Records with an inconclusive call do not appear. Calls of active or inactive are those of the source.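 Rule for the calls, unless noted: active = normalized viability below 100% at a tested concentration; inactive = the rest.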

Assays:
[1] = viability loss in pontine glioma line – cell-based, SU-DIPG-XVII, MIPE5.0, CellTiter-Glo, qHTS, dose response (AID 1347060; cut-off not given, nearly all actives have AC50 up to about 26 µM;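 note: cells exposed to compound for 48 hours before viability readout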); conditions: CellTiter-Glo ATP luminescence
[2] = viability loss in pontine glioma line – cell-based, JHH-DIPG-1, MIPE4.0, CellTiter-Glo, qHTS, dose response (AID 1347062; cut-off not given, nearly all actives have AC50 up to about 27 µM;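 note: cells exposed to compound for two days before readout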); conditions: JHH-DIPG-1 viability, CellTiter-Glo ATP luminescence
[3] = viability loss in pontine glioma line – cell-based, SU-DIPG-IV, MIPE4.0, CellTiter-Glo, qHTS, dose response (AID 1347063; cut-off not given, nearly all actives have AC50 up to about 30 µM;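 note: compound exposure lasted 48 hours before the viability readout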); conditions: CellTiter-Glo ATP luminescence
[4] = growth inhibition of DIPG cells – cell-based, MIPE4.0 library, CellTiter-Glo luminescence, qHTS (AID 1347066; cut-off not given, nearly all actives have AC50 up to about 30 µM;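 note: cells exposed to compound for 48 hours before readout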); conditions: SU-DIPG-VI viability, CellTiter-Glo ATP luminescence
[5] = JHH-DIPG-1 glioma cell viability, MIPE5.0 library, CellTiter-Glo luminescence, qHTS (AID 1347067; cut-off not given, nearly all actives have AC50 up to about 26 µM;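 note: cells exposed to compound for 48 hours before readout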); conditions: JHH-DIPG-1 glioma viability, CellTiter-Glo ATP luminescence
[6] = viability loss with induced miR-34 in A549 – imaging, A549 dox-inducible miR-34, nuclei and caspase counts, primary screen (AID 1347080;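 active = compounds whose cell count with miR-34 switched on is under 0.7 times the count with it off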); conditions: A549 miR-34 inducible, Hoechst nuclei count, 48 h
[7] = MELAS cybrid and Rieske KO viability enhancers – cell-based, MELAS cybrids, Rieske KO mouse fibroblasts, CellTiter-Glo, primary screen (AID 1508586;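 active = mean z-score across replicates of 1.96 or higher in either the MELAS or the Rieske mutant cell line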;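 note: z relative to plate mean and SD of compound and empty wells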); conditions: low glucose
[8] = viability loss in pontine glioma line – cell-based, SU-DIPG-XXV, MIPE5.0, CellTiter-Glo, qHTS, dose response (AID 1347065; cut-off not given, nearly all actives have AC50 up to about 26 µM;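 note: cells exposed to compound for 48 hours before ATP readout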); conditions: CellTiter-Glo ATP luminescence
[9] = compounds altering HSF1 focus formation in cells – imaging, Selleck Cancer Library (AID 1347162; in the data active = plate-normalised HSF1 focus index below about 0.46); conditions: human cells, HSF1 nuclear foci imaging, at 10 µM; SSMD: measured here: HSF1 foci SSMD mean; cell count: measured here: cell number; plate-normalised HSF1 focus index: stronger effect = lower value
[10] = drug combination growth inhibition, ovarian cancer – cell-based, oncology-focused library, rucaparib conditional, profiling panel (AID 1508598); conditions: patient-derived ovarian cancer cells, CellTiter-Glo viability, 144 h, stronger effect = lower value
[11] = stronger effect = lower value, cell number ratio, induced over uninduced
[12] = measured here: relative caspase fold change +Dox/-Dox
[13] = measured here: total cells with miR-34 induction, stronger effect = lower value
[14] = measured here: total cells without miR-34 induction
[15] = MELAS cybrid survival, CellTiter-Glo 48 h, stronger effect = higher value
[16] = Rieske KO mouse fibroblast survival, CellTiter-Glo 72 h

NCC(=O)Nc1ccc(-n2nc(C(F)(F)F)cc2-c2ccc3c(ccc4ccccc43)c2)cc1
AC50 [1]: 23.5 µM (active) | AC50 [2]: 23.5 µM (active) | AC50 [3]: 20.9 µM (active) | AC50 [4]: 20.9 µM (active) | AC50 [5]: 20.9 µM (active) | fold change [6, 11]: 1.2 (inactive) | fold change [6, 12]: 0.441 | cell count [6, 13]: 2160 | cell count [6, 14]: 1800 | z-score [7, 15]: -0.432 (inactive) | z-score [7, 16]: -0.00325

C[C@H]1[C@H](OC(=O)CCC(=O)O)O[C@@H]2O[C@@]3(C)CC[C@H]4[C@H](C)CC[C@@H]1[C@@]24OO3
AC50 [1]: 3.72 µM (active) | AC50 [2]: 14.8 µM (active) | AC50 [3]: 3.72 µM (active) | AC50 [8]: 13.2 µM (active) | outcome [4]: inactive

Cn1cncc1[C@@](N)(c1ccc(Cl)cc1)c1ccc2c(c1)c(-c1cccc(Cl)c1)cc(=O)n2C
AC50 [1]: 33.2 µM (active) | AC50 [2]: 23.5 µM (active) | AC50 [3]: 8.33 µM (active) | AC50 [8]: 16.6 µM (active) | AC50 [4]: 18.7 µM (active) | AC50 [5]: 18.6 µM (active) | fold change [6, 11]: 1.1 (inactive) | fold change [6, 12]: 0.725 | cell count [6, 13]: 5030 | cell count [6, 14]: 4560 | SSMD [9]: -8.89 | cell count [9]: 4640 | plate-normalised HSF1 focus index [9]: 0.564 (inactive) | z-score [7, 15]: -0.557 (inactive) | z-score [7, 16]: -0.393 | viability ([10]; at 0.000305 µM, OCI-C5x cells, with rucaparib 10 µM, 100% = cells with rucaparib alone): 113% (inactive) | viability ([10]; at 0.000305 µM, OCI-C5x cells, without rucaparib): 115% (inactive) | viability ([10]; at 0.000305 µM, OCI-P5x cells, with rucaparib 20 µM, 100% = cells with rucaparib alone): 102% (inactive) | viability ([10]; at 0.000305 µM, OCI-P5x cells, without rucaparib): 113% (inactive) | viability ([10]; at 0.00122 µM, OCI-C5x cells, with rucaparib 10 µM, 100% = cells with rucaparib alone): 118% (inactive) | viability ([10]; at 0.00122 µM, OCI-C5x cells, without rucaparib): 111% (inactive) | viability ([10]; at 0.00122 µM, OCI-P5x cells, with rucaparib 20 µM, 100% = cells with rucaparib alone): 103% (inactive) | viability ([10]; at 0.00122 µM, OCI-P5x cells, without rucaparib): 109% (inactive) | viability ([10]; at 0.00488 µM, OCI-C5x cells, with rucaparib 10 µM, 100% = cells with rucaparib alone): 115% (inactive) | viability ([10]; at 0.00488 µM, OCI-C5x cells, without rucaparib): 122% (inactive) | viability ([10]; at 0.00488 µM, OCI-P5x cells, with rucaparib 20 µM, 100% = cells with rucaparib alone): 107% (inactive) | viability ([10]; at 0.00488 µM, OCI-P5x cells, without rucaparib): 107% (inactive) | viability ([10]; at 0.0195 µM, OCI-C5x cells, with rucaparib 10 µM, 100% = cells with rucaparib alone): 114% (inactive) | viability ([10]; at 0.0195 µM, OCI-C5x cells, without rucaparib): 123% (inactive) | viability ([10]; at 0.0195 µM, OCI-P5x cells, with rucaparib 20 µM, 100% = cells with rucaparib alone): 98.9% (active) | viability ([10]; at 0.0195 µM, OCI-P5x cells, without rucaparib): 85.9% (active) | viability ([10]; at 0.0781 µM, OCI-C5x cells, with rucaparib 10 µM, 100% = cells with rucaparib alone): 111% (inactive) | viability ([10]; at 0.0781 µM, OCI-C5x cells, without rucaparib): 121% (inactive) | viability ([10]; at 0.0781 µM, OCI-P5x cells, with rucaparib 20 µM, 100% = cells with rucaparib alone): 92.4% (active) | viability ([10]; at 0.0781 µM, OCI-P5x cells, without rucaparib): 67.4% (active) | viability ([10]; at 0.313 µM, OCI-C5x cells, with rucaparib 10 µM, 100% = cells with rucaparib alone): 113% (inactive) | viability ([10]; at 0.313 µM, OCI-C5x cells, without rucaparib): 99.3% (active) | viability ([10]; at 0.313 µM, OCI-P5x cells, with rucaparib 20 µM, 100% = cells with rucaparib alone): 74.4% (active) | viability ([10]; at 0.313 µM, OCI-P5x cells, without rucaparib): 66.7% (active) | viability ([10]; at 1.25 µM, OCI-C5x cells, with rucaparib 10 µM, 100% = cells with rucaparib alone): 101% (inactive) | viability ([10]; at 1.25 µM, OCI-C5x cells, without rucaparib): 104% (inactive) | viability ([10]; at 1.25 µM, OCI-P5x cells, with rucaparib 20 µM, 100% = cells with rucaparib alone): 23.5% (active) | viability ([10]; at 1.25 µM, OCI-P5x cells, without rucaparib): 28.3% (active) | viability ([10]; at 5 µM, OCI-C5x cells, with rucaparib 10 µM, 100% = cells with rucaparib alone): 1.75% (active) | viability ([10]; at 5 µM, OCI-C5x cells, without rucaparib): 5.47% (active) | viability ([10]; at 5 µM, OCI-P5x cells, with rucaparib 20 µM, 100% = cells with rucaparib alone): 0.988% (active) | viability ([10]; at 5 µM, OCI-P5x cells, without rucaparib): 1.42% (active)
